Measurements from PubChem BioAssay (EPA / NIEHS).
“And” between values parts separate entries of the source, which are not always exact repeats. Equal entries are not always repeated. Results filed as inconclusive are left out. Some compounds were tested as several samples or in several runs, with calls that do not always agree. The source made the active and inactive calls. Rule for the calls, unless noted: active = hit-call score of the fitted dose curve at least 0.9, where 1 is the maximum; inconclusive = response in the unintended direction; inactive = score below 0.9.

Key:
[1] = BSK_4H_Eotaxin3: BioMAP Diversity Plus: 4H Assay for Eotaxin 3 Biomarker Activity (AID 2283000; active = hit-call score of the fitted dose curve at least 0.9, where 1 is the maximum; inactive = score below 0.9); conditions: primary human endothelial cells (HUVEC); actives raise or lower the signal
Outline: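 HUVEC, 24 h post-dose, ELISA for Eotaxin-3/CCL26. Gain or loss of signal fitted bidirectionally vs DMSO baseline.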

[2] = biological target: human Peroxisome Proliferator-activated Receptor delta (PPARd), PPARD (gene 5467) (UniProt Q03181); experiment: ATG_PPARd_TRANS: Attagene TRANS-FACTORIAL HepG2 Assay for human Peroxisome Proliferator-activated Receptor delta (PPARd) (AID 2283002)
Outline: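 Multiplexed trans-activation format: HepG2 liver cells expressing exogenous NR-Gal4 chimeras and GAL4-UAS reporters were exposed for 24 h. Reporter mRNA was detected by RT-PCR with capillary electrophoresis fluorescence; activity fitted as gain of signal relative to DMSO.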

[3] = read-out: Intercellular Adhesion Molecule 1 (ICAM1), ICAM1 (gene 3383); experiment: BSK_3C_ICAM1: BioMAP Diversity Plus: 3C Assay for Intercellular Adhesion Molecule 1 (ICAM1) Biomarker Activity (AID 2283003; active = hit-call score of the fitted dose curve at least 0.9, where 1 is the maximum; inactive = score below 0.9); conditions: primary human endothelial cells (HUVEC); actives raise or lower the signal
Outline: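 Human vascular endothelial primary cells, 3C conditions, 24 h treatment. ICAM-1 by ELISA.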

[4] = biological target: human Retinoic Acid Receptor beta (RARb), RARB (gene 5915) (UniProt P10826); experiment: ATG_RARb_TRANS: Attagene TRANS-FACTORIAL HepG2 Assay for human Retinoic Acid Receptor beta (AID 2283004)
human Retinoic Acid Receptor beta (RARb), RARB (gene 5915), sequence (P10826 whole entry, looked up, the tested form may be a part): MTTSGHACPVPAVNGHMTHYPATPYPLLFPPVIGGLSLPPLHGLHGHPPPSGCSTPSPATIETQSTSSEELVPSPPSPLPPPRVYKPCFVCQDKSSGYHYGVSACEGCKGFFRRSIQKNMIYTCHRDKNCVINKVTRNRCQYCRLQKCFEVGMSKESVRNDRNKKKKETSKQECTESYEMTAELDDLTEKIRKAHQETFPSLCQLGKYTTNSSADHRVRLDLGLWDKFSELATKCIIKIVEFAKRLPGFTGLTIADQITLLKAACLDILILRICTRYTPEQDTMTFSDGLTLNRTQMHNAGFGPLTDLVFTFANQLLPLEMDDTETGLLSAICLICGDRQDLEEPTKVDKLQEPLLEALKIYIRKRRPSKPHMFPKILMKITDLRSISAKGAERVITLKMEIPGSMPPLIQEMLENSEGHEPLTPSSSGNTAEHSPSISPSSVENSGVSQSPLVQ
Outline: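 HepG2 cells transiently transfected with multiplexed GAL4-UAS reporter units expressing chimeric NR–Gal4 fusions; 24 h compound exposure. Reporter mRNA quantified by RT-PCR, 6-FAM labelling, HpaI digestion and capillary electrophoresis; gain-of-signal fitted against DMSO baseline.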

[5] = BSK_3C_Proliferation: Cell Proliferation Assessment in the BioMAP Diversity Plus: 3C Assay (AID 2283006; active = hit-call score of the fitted dose curve at least 0.9, where 1 is the maximum; inactive = score below 0.9;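 for AC50: potency may reflect either rise or fall in cell number versus DMSO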); conditions: primary human endothelial cells (HUVEC)
Outline: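 Proliferation of human vascular endothelial primary cells after 48 h dosing, quantified as SRB-stained protein at 560 nm relative to DMSO.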

[6] = biological target: Nuclear receptor subfamily 1 group I member 2 (Homo sapiens) (UniProt O75469); experiment: ATG_PXR_TRANS: Attagene TRANS-FACTORIAL HepG2 Assay for human Pregnane X Receptor (PXR) (AID 2283008)
Nuclear receptor subfamily 1 group I member 2 (Homo sapiens), sequence (O75469 whole entry, looked up, the tested form may be a part): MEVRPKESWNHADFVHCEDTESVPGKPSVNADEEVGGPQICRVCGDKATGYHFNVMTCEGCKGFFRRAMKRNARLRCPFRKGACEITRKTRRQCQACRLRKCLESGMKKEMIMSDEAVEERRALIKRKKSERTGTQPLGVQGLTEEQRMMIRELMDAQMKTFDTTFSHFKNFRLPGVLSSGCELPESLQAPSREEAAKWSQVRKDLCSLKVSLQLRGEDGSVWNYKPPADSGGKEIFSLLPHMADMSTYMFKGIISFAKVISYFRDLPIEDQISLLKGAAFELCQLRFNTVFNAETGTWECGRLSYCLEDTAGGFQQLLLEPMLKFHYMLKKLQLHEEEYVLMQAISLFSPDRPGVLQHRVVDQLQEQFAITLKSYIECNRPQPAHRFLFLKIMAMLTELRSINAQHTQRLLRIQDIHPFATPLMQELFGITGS
Outline: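 Read-out is fluorescence of labelled reporter cDNA fragments separated by capillary electrophoresis after RT-PCR and HpaI digestion. Source: HepG2 cells carrying PXR-GAL4/UAS reporter constructs, treated 24 h; activity fitted upward relative to DMSO.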

[7] = biological target: human Retinoic Acid Receptor gamma (RARg), RARG (gene 5916) (UniProt P13631); experiment: ATG_RARg_TRANS: Attagene TRANS-FACTORIAL HepG2 Assay for human Retinoic Acid Receptor gamma (RARg) (AID 2283009)
human Retinoic Acid Receptor gamma (RARg), RARG (gene 5916), sequence (P13631 whole entry, looked up, the tested form may be a part): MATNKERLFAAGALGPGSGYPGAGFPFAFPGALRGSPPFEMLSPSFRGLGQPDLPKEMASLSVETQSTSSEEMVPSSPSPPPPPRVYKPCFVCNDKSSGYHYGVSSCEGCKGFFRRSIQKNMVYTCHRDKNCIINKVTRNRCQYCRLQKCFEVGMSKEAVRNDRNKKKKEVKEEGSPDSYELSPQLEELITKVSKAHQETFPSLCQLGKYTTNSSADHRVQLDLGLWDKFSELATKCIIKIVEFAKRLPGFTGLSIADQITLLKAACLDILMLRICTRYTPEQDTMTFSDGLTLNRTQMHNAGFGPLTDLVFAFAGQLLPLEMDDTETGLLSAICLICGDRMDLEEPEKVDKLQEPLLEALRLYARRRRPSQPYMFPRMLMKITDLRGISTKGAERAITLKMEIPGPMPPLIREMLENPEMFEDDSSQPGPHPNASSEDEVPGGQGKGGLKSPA
Outline: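 HepG2, RARg-GAL4 TRANS system, 24 h exposure; reporter mRNA by RT-PCR + CE fluorescence; increase over DMSO.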

[8] = biological target: human RAR-related Orphan Receptor gamma (RORg), RORC (gene 6097) (UniProt P51449); experiment: ATG_RORg_TRANS: Attagene TRANS-FACTORIAL HepG2 Assay for human RAR-related Orphan Receptor gamma (RORg) (AID 2283011)
Outline: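 Readout: reporter transcript induction (RT-PCR, fluorescent primer extension, capillary electrophoresis) after 24 h compound exposure of transiently transfected HepG2 cells carrying a RORg-Gal4 chimera and GAL4-UAS reporters; DMSO served as baseline, with increasing signal fitted.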

[9] = biological target: human Retinoid X Receptor beta (RXRb), RXRB (gene 6257) (UniProt P28702); experiment: ATG_RXRb_TRANS: Attagene TRANS-FACTORIAL HepG2 Assay for human Retinoid X Receptor beta (RXRb) (AID 2283013)
human Retinoid X Receptor beta (RXRb), RXRB (gene 6257), sequence (P28702 whole entry, looked up): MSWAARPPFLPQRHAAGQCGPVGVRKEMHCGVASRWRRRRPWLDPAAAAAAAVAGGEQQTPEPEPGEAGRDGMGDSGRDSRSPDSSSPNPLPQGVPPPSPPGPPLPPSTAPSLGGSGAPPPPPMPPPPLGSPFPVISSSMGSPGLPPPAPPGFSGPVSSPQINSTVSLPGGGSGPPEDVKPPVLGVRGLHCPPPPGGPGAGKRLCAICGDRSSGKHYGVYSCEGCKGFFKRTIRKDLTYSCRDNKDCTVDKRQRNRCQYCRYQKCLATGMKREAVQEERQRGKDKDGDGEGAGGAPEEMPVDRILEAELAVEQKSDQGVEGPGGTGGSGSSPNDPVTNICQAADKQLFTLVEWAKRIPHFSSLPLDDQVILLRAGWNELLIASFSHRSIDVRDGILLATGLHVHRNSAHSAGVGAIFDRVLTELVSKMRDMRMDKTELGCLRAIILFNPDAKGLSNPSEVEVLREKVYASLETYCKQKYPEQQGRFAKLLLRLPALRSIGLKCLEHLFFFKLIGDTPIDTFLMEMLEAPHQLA
Outline: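 Multiplexed TRANS reporter assay in HepG2; 24 h dosing; reporter mRNA by RT-PCR/CE fluorescence; gain-of-signal relative to DMSO.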

[10] = biological target: human Thyroid Receptor alpha (THRa1), THRA (gene 7067) (UniProt P10827); experiment: ATG_THRa1_TRANS: Attagene TRANS-FACTORIAL HepG2 Assay for human Thyroid Receptor alpha (THRa1) (AID 2283014)
human Thyroid Receptor alpha (THRa1), THRA (gene 7067), sequence (P10827 whole entry, looked up, the tested form may be a part): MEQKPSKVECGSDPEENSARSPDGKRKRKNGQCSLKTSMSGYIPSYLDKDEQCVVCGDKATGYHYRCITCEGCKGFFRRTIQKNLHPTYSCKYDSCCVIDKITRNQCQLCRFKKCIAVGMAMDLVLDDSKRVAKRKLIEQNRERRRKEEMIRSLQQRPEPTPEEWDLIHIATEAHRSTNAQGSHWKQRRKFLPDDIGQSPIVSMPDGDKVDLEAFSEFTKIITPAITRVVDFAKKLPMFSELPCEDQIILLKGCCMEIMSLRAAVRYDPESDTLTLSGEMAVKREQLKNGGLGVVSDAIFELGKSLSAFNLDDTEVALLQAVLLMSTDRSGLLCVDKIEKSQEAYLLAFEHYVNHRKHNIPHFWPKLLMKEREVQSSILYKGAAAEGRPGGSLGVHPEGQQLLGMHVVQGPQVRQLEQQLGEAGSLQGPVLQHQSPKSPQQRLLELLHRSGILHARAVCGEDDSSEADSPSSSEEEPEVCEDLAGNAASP
Outline: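 HepG2 cells transiently transfected with multiplexed GAL4-UAS reporter units for exogenous chimeric THRa1-Gal4; reporter mRNA measured 24 h after dosing by RT-PCR, 6-FAM labelling, HpaI digestion and capillary electrophoresis. Gain-of-signal fitted versus DMSO baseline.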

[11] = read-out: E-selectin (Homo sapiens) (UniProt P16581); experiment: BSK_3C_Eselectin: BioMAP Diversity Plus: 3C Assay for Eselectin Biomarker Activity (AID 2283015; active = hit-call score of the fitted dose curve at least 0.9, where 1 is the maximum; inactive = score below 0.9); conditions: primary human endothelial cells (HUVEC); actives raise or lower the signal
Outline: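 Primary human umbilical vein endothelial cells (3C system) were dosed with chemical and cell-surface E-selectin measured by ELISA 24 h later. Bidirectional curve fitting used DMSO as negative control and baseline.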

[12] = read-out: Interleukin-1 alpha (IL1a), IL1A (gene 3552); experiment: BSK_BE3C_IL1a: BioMAP Diversity Plus: BE3C Assay for Interleukin-1 alpha (IL1a) Biomarker Activity (AID 2283016; active = hit-call score of the fitted dose curve at least 0.9, where 1 is the maximum; inactive = score below 0.9); conditions: primary human bronchial epithelial cells; actives raise or lower the signal
Outline: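 Cultures of primary human bronchial epithelial cells receive test chemical. After 24 h, IL-1a is quantified by ELISA, while parallel wells are fixed in TCA and SRB-stained for total protein. Changes in either direction are fitted relative to DMSO.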

[13] = read-out: Monocyte Chemoattractant Protein-1 (MCP1), CCL2 (gene 6347); experiment: BSK_3C_MCP1: BioMAP Diversity Plus: 3C Assay for Monocyte Chemoattractant Protein-1 (MCP1) Biomarker Activity (AID 2283017; active = hit-call score of the fitted dose curve at least 0.9, where 1 is the maximum; inactive = score below 0.9); conditions: primary human endothelial cells (HUVEC); actives raise or lower the signal
Outline: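 Primary human umbilical vein endothelial cells (3C system) were exposed to test chemical for 24 h, after which MCP-1 was quantified by ELISA. Activity was fitted bidirectionally against DMSO as negative control and baseline.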

[14] = read-out: Monocyte Chemoattractant Protein-1 (MCP1), CCL2 (gene 6347); experiment: BSK_4H_MCP1: BioMAP Diversity Plus: 4H Assay for Monocyte Chemoattractant Protein-1 (MCP1) Biomarker Activity (AID 2283018; active = hit-call score of the fitted dose curve at least 0.9, where 1 is the maximum; inactive = score below 0.9); conditions: primary human endothelial cells (HUVEC); actives raise or lower the signal
Outline: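 Readout: MCP-1 ELISA on compound-treated HUVEC, sampled 24 h post-dosing. Baseline and negative control DMSO; bidirectional fit. Overt toxicity checked alongside by sulforhodamine B protein staining at time of biomarker measurement.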

[15] = read-out: Human Leukocyte Antigen - DR isotype (HLADR), HLA-DRA (gene 3122); experiment: BSK_3C_HLADR: BioMAP Diversity Plus: 3C Assay for Human Leukocyte Antigen - DR isotype (HLADR) Biomarker Activity (AID 2283019; active = hit-call score of the fitted dose curve at least 0.9, where 1 is the maximum; inactive = score below 0.9); conditions: primary human endothelial cells (HUVEC); actives raise or lower the signal
Outline: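 Primary human umbilical vein endothelial cells (3C system) were dosed with compound and cell-surface HLA-DR was quantified by ELISA at 24 h. Activity was fitted bidirectionally against DMSO as negative control and baseline.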

[16] = biological target: human Peroxisome Proliferator-activated Receptor alpha (PPARa), PPARA (gene 5465) (UniProt Q07869); experiment: ATG_PPARa_TRANS: Attagene TRANS-FACTORIAL HepG2 Assay for human Peroxisome Proliferator-activated Receptor alpha (PPARa) (AID 2283001)
Outline: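 HepG2 cells transiently transfected with multiplexed GAL4-UAS reporter units and chimeric NR-Gal4 constructs were dosed for 24 h. Reporter mRNA was measured by RT-PCR with fluorescent labelling and capillary electrophoresis; gain of signal fitted against DMSO.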

[17] = biological target: Peroxisome proliferator-activated receptor gamma (Homo sapiens) (UniProt P37231); experiment: ATG_PPARg_TRANS: Attagene TRANS-FACTORIAL HepG2 Assay for human Peroxisome Proliferator-activated Receptor-gamma (PPARg) (AID 2283007)
Peroxisome proliferator-activated receptor gamma (Homo sapiens), sequence (P37231 whole entry, looked up, the tested form may be a part): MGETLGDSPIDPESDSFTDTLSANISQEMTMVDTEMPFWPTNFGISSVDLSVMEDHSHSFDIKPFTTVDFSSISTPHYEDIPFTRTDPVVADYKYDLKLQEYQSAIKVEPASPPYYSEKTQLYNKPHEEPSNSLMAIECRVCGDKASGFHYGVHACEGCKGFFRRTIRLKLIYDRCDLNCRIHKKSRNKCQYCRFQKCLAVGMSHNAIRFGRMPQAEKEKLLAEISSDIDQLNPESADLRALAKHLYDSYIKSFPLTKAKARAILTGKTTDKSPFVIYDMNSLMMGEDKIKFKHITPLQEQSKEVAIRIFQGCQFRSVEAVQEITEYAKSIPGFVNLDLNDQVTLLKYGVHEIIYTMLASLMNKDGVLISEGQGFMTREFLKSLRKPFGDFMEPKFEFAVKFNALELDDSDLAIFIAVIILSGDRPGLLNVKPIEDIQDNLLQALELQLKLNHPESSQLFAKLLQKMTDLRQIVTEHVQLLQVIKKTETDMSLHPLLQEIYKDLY
Outline: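 A TRANS-format multiplexed reporter assay measures activity of an exogenous chimeric NR-Gal4 protein in HepG2 cells. After 24 h of chemical exposure, reporter transcripts are amplified, fluorescently labelled and sized by capillary electrophoresis, with gain of signal scored against DMSO.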

[18] = biological target: human RAR-related Orphan Receptor beta (RORb), RORB (gene 6096) (UniProt Q92753); experiment: ATG_RORb_TRANS: Attagene TRANS-FACTORIAL HepG2 Assay for human RAR-related Orphan Receptor beta (RORb) (AID 2283010)
human RAR-related Orphan Receptor beta (RORb), RORB (gene 6096), sequence (Q92753 whole entry, looked up, the tested form may be a part): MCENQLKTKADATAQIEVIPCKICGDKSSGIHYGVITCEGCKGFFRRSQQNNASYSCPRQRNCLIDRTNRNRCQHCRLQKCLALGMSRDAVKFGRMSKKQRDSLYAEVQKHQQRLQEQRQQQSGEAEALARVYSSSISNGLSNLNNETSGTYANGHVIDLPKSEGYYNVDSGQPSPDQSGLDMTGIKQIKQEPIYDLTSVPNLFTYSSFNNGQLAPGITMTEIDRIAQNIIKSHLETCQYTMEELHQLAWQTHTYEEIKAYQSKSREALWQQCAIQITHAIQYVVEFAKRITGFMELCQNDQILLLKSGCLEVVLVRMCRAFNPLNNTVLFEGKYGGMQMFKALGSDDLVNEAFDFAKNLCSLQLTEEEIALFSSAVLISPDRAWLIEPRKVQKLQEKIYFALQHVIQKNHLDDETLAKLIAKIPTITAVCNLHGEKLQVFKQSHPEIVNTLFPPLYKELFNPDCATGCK
Outline: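 In this TRANS-format test, human HepG2 cells express chimeric NR-Gal4 fusion proteins driving GAL4-UAS reporters. After 24 h dosing, reporter transcripts are measured by fluorescent RT-PCR/capillary electrophoresis, with DMSO as negative control.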

[19] = biological target: Retinoic acid receptor RXR-alpha (Homo sapiens) (UniProt P19793); experiment: ATG_RXRa_TRANS: Attagene TRANS-FACTORIAL HepG2 Assay for human Retinoid X Receptor alpha (RXRa) (AID 2283012)
Retinoic acid receptor RXR-alpha (Homo sapiens), sequence (P19793 whole entry, looked up, the tested form may be a part): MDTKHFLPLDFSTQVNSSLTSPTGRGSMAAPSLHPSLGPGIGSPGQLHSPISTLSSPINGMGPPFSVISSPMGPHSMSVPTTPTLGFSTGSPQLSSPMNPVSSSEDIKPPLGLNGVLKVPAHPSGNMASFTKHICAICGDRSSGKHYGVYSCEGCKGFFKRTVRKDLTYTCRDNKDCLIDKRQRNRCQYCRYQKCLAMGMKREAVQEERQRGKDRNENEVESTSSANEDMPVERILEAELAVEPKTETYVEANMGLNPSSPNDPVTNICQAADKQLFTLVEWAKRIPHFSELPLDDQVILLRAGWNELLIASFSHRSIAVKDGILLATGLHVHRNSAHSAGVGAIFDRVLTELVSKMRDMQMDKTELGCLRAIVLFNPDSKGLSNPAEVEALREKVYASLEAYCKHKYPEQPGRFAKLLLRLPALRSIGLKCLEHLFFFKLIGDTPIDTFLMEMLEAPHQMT
Outline: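 Cells (HepG2) carried transiently transfected GAL4-responsive reporter units. Following a 24 h chemical incubation, reporter mRNA induction was read via RT-PCR fragment analysis; DMSO served as negative control and baseline.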

[20] = biological target: Retinoic acid receptor alpha (Homo sapiens) (UniProt P10276); experiment: ATG_RARa_TRANS: Attagene TRANS-FACTORIAL HepG2 Assay for human Retinoic Acid Receptor alpha (RARa) (AID 2283005)
Retinoic acid receptor alpha (Homo sapiens), sequence (P10276 whole entry, looked up, the tested form may be a part): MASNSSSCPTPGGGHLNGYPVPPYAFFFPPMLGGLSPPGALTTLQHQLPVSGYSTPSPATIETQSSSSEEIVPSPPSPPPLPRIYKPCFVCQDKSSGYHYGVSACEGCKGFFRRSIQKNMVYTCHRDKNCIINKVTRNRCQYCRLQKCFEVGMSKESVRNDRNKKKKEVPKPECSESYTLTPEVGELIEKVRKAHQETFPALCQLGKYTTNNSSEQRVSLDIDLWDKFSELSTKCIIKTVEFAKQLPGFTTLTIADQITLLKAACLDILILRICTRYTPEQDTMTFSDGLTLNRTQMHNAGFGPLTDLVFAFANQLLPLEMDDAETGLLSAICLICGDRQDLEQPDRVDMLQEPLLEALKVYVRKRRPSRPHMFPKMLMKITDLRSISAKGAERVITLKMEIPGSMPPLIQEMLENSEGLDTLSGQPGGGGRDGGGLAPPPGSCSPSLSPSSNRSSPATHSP
Outline: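 HepG2 cells transiently transfected with multiple reporter units expressing chimeric RARα-GAL4 fusion, with GAL4-UAS-driven reporters. After 24 h compound exposure, reporter mRNA induction quantified by RT-PCR and capillary electrophoresis with fluorescent labeling; gain-of-signal fitted relative to DMSO control.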

Measured: AC50

E-selectin (Homo sapiens), sequence (P16581 whole entry, looked up): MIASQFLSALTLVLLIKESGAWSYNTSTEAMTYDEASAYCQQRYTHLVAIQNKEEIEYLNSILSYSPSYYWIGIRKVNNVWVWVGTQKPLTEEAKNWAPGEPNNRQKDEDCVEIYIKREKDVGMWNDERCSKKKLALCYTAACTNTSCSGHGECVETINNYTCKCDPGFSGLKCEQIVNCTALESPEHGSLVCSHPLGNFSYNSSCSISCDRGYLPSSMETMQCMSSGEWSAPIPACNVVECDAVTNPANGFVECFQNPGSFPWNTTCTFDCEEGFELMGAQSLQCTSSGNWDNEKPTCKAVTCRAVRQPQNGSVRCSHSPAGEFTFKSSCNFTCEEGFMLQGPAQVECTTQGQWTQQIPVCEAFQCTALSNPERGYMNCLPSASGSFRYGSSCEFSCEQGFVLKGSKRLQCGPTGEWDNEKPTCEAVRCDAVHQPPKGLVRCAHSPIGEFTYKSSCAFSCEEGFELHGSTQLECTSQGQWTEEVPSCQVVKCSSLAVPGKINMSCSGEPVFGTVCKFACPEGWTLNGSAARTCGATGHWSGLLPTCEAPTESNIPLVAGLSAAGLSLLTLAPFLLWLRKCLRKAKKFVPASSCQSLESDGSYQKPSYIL

OCCN1CCOCC1
not listed: [16] | [17] | [18] | [19] | [20]
inactive: all other assays above

CC(=O)OCC=C(C)CCC=C(C)CCC=C(C)C
active: [17] 18.9 µM | [6] 15.7 µM | [9] 9.14 µM | [14] 3.97 µM
not listed: [2] | [4] | [7] | [8] | [20]
inactive: all other assays above

Nc1ccc(N)c([N+](=O)[O-])c1
active: [11] 13.6 µM
not listed: [16] | [20]
inactive: all other assays above

COc1ccccc1NC(=O)CC(C)=O
not listed: [4] | [6] | [7] | [8] | [10] | [16] | [20]
inactive: all other assays above

CC(C)(CO)CO
inactive: [1] | [2] | [3] | [5] | [8] | [11] | [12] | [13] | [14] | [15]

CCOC(=O)CCCCCCCCC(=O)OCC
inactive: [1] | [3] | [5] | [17] | [18] | [9] | [11] | [12] | [13] | [14] | [15]

CCCCCCCC1CCCC1=O (centres undefined)
active: [1] 31.9 µM | [3] 31.3 µM | [5] 36.8 µM | [6] 34.2 µM | [11] 31.3 µM | [12] 34.1 µM | [13] 31.1 µM | [15] 31.6 µM
inactive: [16] | [17] | [7] | [18] | [19] | [9] | [14]

C[C@]12CC[C@@H]3c4ccc(O)cc4CC[C@H]3[C@@H]1CC[C@@H]2O
active: [1] 20 µM | [5] 8.41 µM | [11] 4.87 µM | [13] 12.2 µM | [14] 9.45 µM | [15] 16.1 µM
not listed: [2] | [6] | [8]
inactive: all other assays above

CCCCOCCOCCO
not listed: [2] | [6] | [8] | [9] | [16] | [17] | [19]
inactive: all other assays above

C=C(C)C(N)=O
inactive: [1] | [3] | [20] | [5] | [18] | [10] | [11] | [12] | [13] | [14] | [15]

NC(=O)c1c(Cl)cccc1Cl
active: [6] 0.36 µM
not listed: [2] | [4] | [7] | [9] | [20]
inactive: all other assays above

CC(C)Cc1ccc(C(C)C(=O)O)cc1 (centres undefined)
active: [2] 142 µM
not listed: [4] | [8] | [16] | [17] | [18] | [19] | [20]
inactive: all other assays above

CC(C)(C)c1cccc(O)c1
active: [6] 27.2 µM | [9] 66.4 µM
not listed: [4] | [8] | [10] | [18]
inactive: all other assays above
